# Columns and labels:
# Experiment in all cases: yeast three-hybrid, YBZ-1, SC-Leu-His + 0.5 mM 3-AT, 4 days
# Conditions in all cases: tags: N-Gal4 AD-HA kept; label: inside an RPR1-promoter hybrid RNA with tandem MS2 sites; ssRNA
# PUM1 PUF domain R8-CFK = PUM1 PUF domain R8-CFK (Homo sapiens, UniProt Q14671 828-1176, N1122C;Y1123F;Q1126K)
# Method in brief: (§1)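 Pumilio-1 PUF domain libraries, randomized (NNK) at the three base-contacting residues of each repeat, were co-expressed with matching RNA elements from a centromeric plasmid in strain YBZ-1 (LexA–MS2 coat fusion, HIS3 reporter). Transformants were plated on SC-Leu (input) and SC-Leu-His + 0.5 mM 3-AT (selection) for four days, and repeat regions were PCR-amplified and Illumina-sequenced. The interaction score is the log2 change in variant frequency from input to selection, with pseudocount 1 where absent.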
# PUM1 PUF domain R8-PWR = PUM1 PUF domain R8-PWR (Homo sapiens, UniProt Q14671 828-1176, N1122P;Y1123W;Q1126R)
# Method in brief: as §1
# PUM1 PUF domain R8-KHY = PUM1 PUF domain R8-KHY (Homo sapiens, UniProt Q14671 828-1176, N1122K;Y1123H;Q1126Y)
# Method in brief: as §1
# PUM1 PUF domain R8-AYK = PUM1 PUF domain R8-AYK (Homo sapiens, UniProt Q14671 828-1176, N1122A;Q1126K)
# Method in brief: as §1
# PUM1 PUF domain R8-RFL = PUM1 PUF domain R8-RFL (Homo sapiens, UniProt Q14671 828-1176, N1122R;Y1123F;Q1126L)
# Method in brief: as §1
# PUM1 PUF domain R3-YRR = PUM1 PUF domain R3-YRR (Homo sapiens, UniProt Q14671 828-1176, C935Y;Q939R)
# Method in brief: as §1
# PUM1 PUF domain R3-SCD = PUM1 PUF domain R3-SCD (Homo sapiens, UniProt Q14671 828-1176, C935S;R936C;Q939D)
# Method in brief: as §1
# PUM1 PUF domain R3-LNG = PUM1 PUF domain R3-LNG (Homo sapiens, UniProt Q14671 828-1176, C935L;R936N;Q939G)
# Method in brief: as §1
# PUM1 PUF domain R3-FRC = PUM1 PUF domain R3-FRC (Homo sapiens, UniProt Q14671 828-1176, C935F;Q939C)
# Method in brief: as §1
# PUM1 PUF domain R3-GHP = PUM1 PUF domain R3-GHP (Homo sapiens, UniProt Q14671 828-1176, C935G;R936H;Q939P)
# Method in brief: as §1
# PUM1 PUF domain R3-WCG = PUM1 PUF domain R3-WCG (Homo sapiens, UniProt Q14671 828-1176, C935W;R936C;Q939G)
# Method in brief: as §1
sequence,measurement,setting,value
GGCUAGAACUAGUGGAUCCCCCGGCGCCCGGCGGCUCGAGCCCGGGUAAGCGUAAAUAGUCUGCAUGCCGCCGGGCGCCAUGCCUGCAGGUCGACUCUAGAAAACAUG,binding signal,PUM1 PUF domain R8-CFK,4.21 log2 enrichment (interaction score)
same,binding signal,PUM1 PUF domain R8-PWR,4.3 log2 enrichment (interaction score)
same,binding signal,PUM1 PUF domain R8-KHY,4.22 log2 enrichment (interaction score)
same,binding signal,PUM1 PUF domain R8-AYK,4.11 log2 enrichment (interaction score)
same,binding signal,PUM1 PUF domain R8-RFL,5.36 log2 enrichment (interaction score)
GGCUAGAACUAGUGGAUCCCCCGGCGCCCGGCGGCUCGAGCCCGGGUAAGUGUAAGUAGUCUGCAUGCCGCCGGGCGCCAUGCCUGCAGGUCGACUCUAGAAAACAUG,binding signal,PUM1 PUF domain R3-YRR,4.01 log2 enrichment (interaction score)
same,binding signal,PUM1 PUF domain R3-SCD,5.61 log2 enrichment (interaction score)
same,binding signal,PUM1 PUF domain R3-LNG,3.21 log2 enrichment (interaction score)
same,binding signal,PUM1 PUF domain R3-FRC,4.65 log2 enrichment (interaction score)
same,binding signal,PUM1 PUF domain R3-GHP,4.47 log2 enrichment (interaction score)
same,binding signal,PUM1 PUF domain R3-WCG,4.13 log2 enrichment (interaction score)
GGCUAGAACUAGUGGAUCCCCCGGCGCCCGGCGGCUCGAGCCCGGGUAAGUGUAAUUAGUCUGCAUGCCGCCGGGCGCCAUGCCUGCAGGUCGACUCUAGAAAACAUG,binding signal,PUM1 PUF domain R3-YRR,0.22 log2 enrichment (interaction score)
same,binding signal,PUM1 PUF domain R3-LNG,1.7 log2 enrichment (interaction score)
same,binding signal,PUM1 PUF domain R3-GHP,4.31 log2 enrichment (interaction score)

# Source: PMC8384837, “Expanding the binding specificity for RNA recognition by a PUF domain”
